Laboratory results from PubChem BioAssay AID430 (Sanford-Burnham Center for Chemical Genomics, 2006).
The whole screen tested about 63,000 compounds, of which about 1,100 (1.7%) were called active. The list comes from a sample in which actives are over-represented; it also holds similar structures and randomly drawn compounds. Potency and affinity values are given separately. Unmarked numbers belong to inactive results. No stated cut-off is given here; in the data, active means cytotoxicity above about 50%; inactive means the rest.

Test: cytotoxicity in HPDE-C7 cells, cell-based, fluorescence, HTS (AID 430);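 further: cells exposed to compound for 48 hours before viability readout; 0% = vehicle and 100% = reference cytotoxic drug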
Settings: HPDE-C7 pancreatic duct cells viability, at 10 µM, active compounds read high
Molecule `Cc1ccc(-c2noc(CSc3nc(N)cc(N)n3)n2)cc1` has a cytotoxicity of -1.6%.
In the case of `COc1cc(C2C(C#N)=C(N)Oc3cc(N)ccc32)cc(OC)c1OC` (stereo not given), the cytotoxicity is reported as 58.5% (active).
With `Cc1ccc(NC(=O)C2CCCN2S(=O)(=O)c2ccc(F)cc2)c(C)c1` (stereo not given) the cytotoxicity was -6.1%.
With `O=C(Nc1nnc(-c2cccs2)o1)c1cccc(C(F)(F)F)c1` the cytotoxicity was 78.7% (active).
In the case of `CCSc1cc(C2C(C#N)=C(N)OC(C)=C2C(=O)OC)c(C)o1` (stereo not given), the cytotoxicity is reported as 3.5%.
In the case of `CCOC(=O)c1ccc(NC(=O)CN2CCc3ccccc3C2)cc1`, the cytotoxicity is reported as 57.6% (active).
For `Cn1nnc(NC(=O)c2ccccc2F)n1`, the cytotoxicity was -4.8%.
For `CCc1ccc(-c2nc(CN3CCC(C(=O)N4CCN(c5ccccc5)CC4)CC3)c(C)o2)cc1`, the cytotoxicity was 66% (active).
With `CCC(CC)C(=O)Nc1cccc(C(=O)NCc2ccco2)c1` the cytotoxicity was -24.1%.
`Nc1nc(NC(=O)c2ccco2)nn1-c1ccccc1` gave a cytotoxicity of 2%.
With `Cc1[nH]c(=O)[nH]c(=O)c1NC(=O)CSc1ncccc1-c1nc2ccccc2[nH]1` the cytotoxicity was 3%.
For `CCN(CC)CCNC(=O)Cn1nc(Cc2ccccc2)c2ccccc2c1=O`, the cytotoxicity was -4.7%.
In the case of `COc1cccc(-c2cc(C(=O)Nc3c(C)nn(Cc4ccccc4C)c3C)no2)c1`, the cytotoxicity is reported as -3.2%.
In the case of `COC(=O)c1ccc(Oc2nc(C)cc(Oc3ccccc3)n2)cc1`, the cytotoxicity is reported as -4.8%.
With `Cc1nn(CCCC(=O)N2CCc3ccccc3C2)c(=O)c2cc3sccc3n12` the cytotoxicity was -7.2%.
With `Cc1nnc(SCC(=O)Nc2nc3c(s2)CC(C)CC3)s1` (stereo not given) the cytotoxicity was 1%.
`O=C(COc1cc(Cl)c(Cl)cc1Cl)Nc1ccncc1` gave a cytotoxicity of 14.9%.
`CC(=O)Nc1ccc(-c2cn3ccsc3n2)cc1` gave a cytotoxicity of 10.2%.
With `Cc1ccc(NC(=O)c2ccco2)cc1C` the cytotoxicity was -2.6%.
With `Cc1ccccc1C(=O)Nc1nnc(-c2ccc(F)cc2)o1` the cytotoxicity was 18.7%.
`O=C(NCCCN1CCN(CCCNC(=O)c2ccc(F)cc2)CC1)c1ccc(F)cc1` showed a cytotoxicity of -6.2%.
Work on `CCOc1cc(C(=O)NCCOC)ccc1OC` yielded a cytotoxicity of -6.6%.
In the case of `O=C(Nc1ccncc1)C1CCCN(S(=O)(=O)c2cccc3cccnc23)C1` (stereo not given), the cytotoxicity is reported as 53.3% (active).
For `COc1cccc(N2CCN(C(=O)c3[nH]c(C)c(C(C)=O)c3C)CC2)c1`, the cytotoxicity was 53.6% (active).
In the case of `COc1cc(Br)cc(/C=N/c2ncn[nH]2)c1O`, the cytotoxicity is reported as 88.6% (active).
In the case of `CC1CCCCN1S(=O)(=O)c1ccc(NC(=O)c2cccc(-n3cnnn3)c2)cc1` (stereo not given), the cytotoxicity is reported as 30%.
Molecule `CCCOC(=O)C1C2C=CC3(CN(c4ccc(Cl)c(F)c4)C(=O)C13)O2` (stereo not given) has a cytotoxicity of -15.1%.
In the case of `CC(c1ccccc1)N1CNc2c(c(=O)n(C)c(=O)n2C)C1` (stereo not given), the cytotoxicity is reported as -8.9%.
For `CCCCN(CC)S(=O)(=O)c1ccc(C(=O)Nc2nnc(COC)o2)cc1`, the cytotoxicity was 17.5%.
Work on `O=C1c2oc3ccc(Br)cc3c(=O)c2C(c2cccnc2)N1Cc1ccco1` (stereo not given) yielded a cytotoxicity of -14.2%.
`COc1cccc(-c2nc(NC(C)(C)C)c3ccccc3n2)c1O` showed a cytotoxicity of 10.9%.
`CCOC(=O)N1CCN(c2c(NCc3cccs3)c(=O)c2=O)CC1` showed a cytotoxicity of 46.8%.
`CCOC(=O)CSC1=C(C#N)C(c2ccc3c(c2)OCO3)CC(=O)N1` (stereo not given) showed a cytotoxicity of 43.8%.
`COc1ccccc1-c1cc(C(=O)Nc2cc(C)on2)no1` showed a cytotoxicity of -2.8%.
`CC(=NC1CCCC1)c1c(C)[nH]n(-c2nc3ccccc3s2)c1=O` showed a cytotoxicity of -9.3%.
Molecule `COC(=O)CN1C(=O)C(O)(CC(=O)c2ccc(C)cc2)c2ccccc21` (stereo not given) has a cytotoxicity of -28.9%.
In the case of `Cc1ccc(Oc2ccc(S(=O)(=O)N3CCOCC3)cc2C(N)=O)c(-n2nc3ccccc3n2)c1`, the cytotoxicity is reported as 53.1% (active).
Molecule `CCOC(=O)c1ccc(N=c2sc(C(=O)OC)cc(=O)n2C2CC2)cc1` has a cytotoxicity of 23.6%.
`CN1/C(=C\C(=O)C(F)F)C(C)(C)c2ccccc21` gave a cytotoxicity of -24.8%.
In the case of `NC(=O)c1cc2ccc(O)cc2oc1=NCc1ccccc1`, the cytotoxicity is reported as -0.1%.
`C=CCNc1nc(-c2sc(NC(C)=O)nc2C)cs1` gave a cytotoxicity of 11.6%.
In the case of `O=C(O)c1cnn2c1NC(c1ccc(F)cc1)CC2C(F)(F)F` (stereo not given), the cytotoxicity is reported as -9.5%.
Molecule `CCCc1[nH]nc2c1C1(C(=O)N(C(C)C)c3ccccc31)C(C#N)=C(N)O2` (stereo not given) has a cytotoxicity of -41.8%.
For `COc1ccc(-c2nnc(SCC(=O)Nc3cc(C)on3)n2C)cc1OC`, the cytotoxicity was -16.6%.
With `CCOc1ccccc1C1CC(=O)Nc2cc(OC)c(OC)c(OC)c21` (stereo not given) the cytotoxicity was -16.2%.
For `CN(C(=O)C12CC3CC(CC(C3)C1)C2)C1CCS(=O)(=O)C1` (stereo not given), the cytotoxicity was -5.1%.
Molecule `CC(=O)c1cc(-c2ccccc2)n(CCC(=O)NCc2cccs2)c1C` has a cytotoxicity of -24%.
For `O=C(Oc1ccc2c(c1)OCO2)c1cc2c(s1)CCC2`, the cytotoxicity was 56.8% (active).
Molecule `COC(=O)c1ccc(NC(=O)C2CCCN2S(=O)(=O)c2ccc(F)cc2)cc1` (stereo not given) has a cytotoxicity of 2.5%.
With `O=C(Oc1c(Cl)cc(Cl)c2cccnc12)N1CCOCC1` the cytotoxicity was 3.3%.
In the case of `OC(CCN1CCCCC1)(c1ccccc1)C1CCCCC1` (stereo not given), the cytotoxicity is reported as -15.8%.
In the case of `Cc1ccc(CS(=O)(=O)Cc2ccc(C(=O)NCc3ccco3)o2)cc1`, the cytotoxicity is reported as -21%.
In the case of `COC(=O)c1ccc(CSc2nc(N)cc(N)n2)cc1`, the cytotoxicity is reported as -4.4%.
`CC/C(=N\O)c1ccc(OC)c(OC)c1` gave a cytotoxicity of -4.4%.
Work on `Cc1cccc(S(=O)(=O)C(C#N)c2nc3ccccc3nc2N2CC(C)OC(C)C2)c1` (stereo not given) yielded a cytotoxicity of 7.1%.
Work on `COc1cc2c(=O)n(Cc3ccccc3)c(=O)n(CC(=O)NCc3ccco3)c2cc1OC` yielded a cytotoxicity of 3.1%.
Molecule `CN1CC2(C(=O)c3ccccc3)CN(C)CC(C(=O)c3ccccc3)(C1)C2` has a cytotoxicity of -20.9%.
`Cc1cc(NC(=O)c2cnn3c(C(F)F)cc(-c4ccccc4)nc23)no1` showed a cytotoxicity of -6.1%.
With `Oc1ccc(Nc2nc(-c3ccc(O)cc3)cs2)cc1` the cytotoxicity was 78.4% (active).
With `CCCCCn1c(=NC(C)=O)c(C#N)cc2c(=O)n3ccccc3nc21` the cytotoxicity was 8.8%.
In the case of `CCn1ncc(C2=NOC(C(=O)NCCc3ccccc3)C2)c1C` (stereo not given), the cytotoxicity is reported as -13.2%.
For `OC(CN1CCN(c2cccc(C(F)(F)F)c2)CC1)c1c[nH]c2ccccc12` (stereo not given), the cytotoxicity was 26.7%.
In the case of `O=C(Nc1nnc(-c2ccccc2Cl)o1)c1ccc(S(=O)(=O)N2CCCCCC2)cc1`, the cytotoxicity is reported as 53.6% (active).
Molecule `Cc1ccc(Cn2nc(C)c(NC(=O)c3cc(-c4ccc5c(c4)OCO5)on3)c2C)cc1` has a cytotoxicity of 16.2%.
With `COc1ccc(-c2cc(C(F)(F)F)nc(SCCC(=O)NCc3ccco3)n2)cc1` the cytotoxicity was -3.2%.
`CCN(CC)c1ccc(C(=O)Nc2cccc(F)c2)cc1` showed a cytotoxicity of 34%.
For `O=C1C(Cl)=C(NCCCN2CCOCC2)C(=O)N1CCc1ccccc1`, the cytotoxicity was 1.4%.
For `Cc1ccc(/C(O)=C2\C(=O)C(=O)N(c3cc(C)on3)C2c2cccc(Cl)c2)cc1` (stereo not given), the cytotoxicity was 51.8% (active).
For `Cc1ccccc1Cn1cc(NC(=O)c2cc3nc(-c4ccco4)cc(C(F)(F)F)n3n2)cn1`, the cytotoxicity was 29.2%.
With `O=C(Nc1ccc(N2CCOCC2)cc1)c1cnsn1` the cytotoxicity was -19.9%.
`O=C(CSc1n[nH]c(-c2ccccc2O)n1)N1CCCc2ccccc21` showed a cytotoxicity of 2.3%.
For `Cc1cc(C)n2c(Br)c(CSc3nc4ccccc4o3)nc2n1`, the cytotoxicity was 3.3%.
With `COC(=O)c1cc(=O)n(Cc2ccco2)c(=Nc2ccc(F)c(Cl)c2)s1` the cytotoxicity was 82.7% (active).
Molecule `CN(C)c1ccc(CNC(=O)C2CCN(S(=O)(=O)c3ccc4c(c3)CCC(=O)N4)CC2)cc1` has a cytotoxicity of 3.1%.
In the case of `Cc1nnc2sc(-c3cccc(NC(=O)c4ccc(-c5cccc(Cl)c5)o4)c3)nn12`, the cytotoxicity is reported as 0.6%.
Work on `COC(=O)Cn1c2ccc(F)cc2c2nc(C)sc21` yielded a cytotoxicity of -12.3%.
In the case of `Cc1ccc(OCCn2nc3ccccc3n2)c(C)c1`, the cytotoxicity is reported as -1.3%.
Work on `O=C(CSc1ncnc2sc3c(c12)CCCCC3)NCc1ccco1` yielded a cytotoxicity of -22.5%.
Molecule `COCCCn1c(-c2ccsc2)nc2c1c(=O)[nH]c(=O)n2Cc1ccccc1` has a cytotoxicity of -11%.
`O=C(CSc1nc2ccccc2o1)Nc1ccccc1` showed a cytotoxicity of -13.9%.
In the case of `O=C(Cc1ccc(-c2ccccc2)cc1)NCCN1CCOCC1`, the cytotoxicity is reported as -11.8%.
In the case of `COc1ccccc1N1CCN(C(=O)C2CC=CCC2C(=O)O)CC1` (stereo not given), the cytotoxicity is reported as 9.5%.
For `CC(=O)c1cccc(NC(=O)Cc2cccs2)c1`, the cytotoxicity was -5.3%.
Work on `COC(=O)Cn1c2ccccc2c2nc(C)sc21` yielded a cytotoxicity of 2.7%.
`CCOC(=O)C(C#N)c1ccccn1` (stereo not given) gave a cytotoxicity of -13.9%.
Molecule `CCCCOc1ccc(S(=O)(=O)Nc2cc(OC)ccc2OC)cc1` has a cytotoxicity of 31.3%.
`CCN(CCN(C)C)C(=O)Cn1ncc2c1-c1cc(C)ccc1OC2` showed a cytotoxicity of -7.1%.
With `CC(=O)N(Cc1cc2ccc(C)c(C)c2n2nnnc12)C1CCCC1` the cytotoxicity was -3.5%.
For `CC(=O)Nc1ccc(C(=O)CS(=O)(=O)c2ccc(C)cc2)cc1`, the cytotoxicity was -17.2%.
In the case of `COc1ccc(NC(=O)c2cnc3ccccn3c2=O)c(OC)c1`, the cytotoxicity is reported as 1%.
With `O=C(Nc1nc(-c2cc3ccccc3oc2=O)cs1)c1ccco1` the cytotoxicity was 85% (active).
Molecule `CCOC(=O)Cc1nnc(NC(=O)CSc2nnc3c4ccccc4n(C(C)C)c3n2)s1` has a cytotoxicity of -15%.
In the case of `COc1ccc(N(C(=O)CNC(=O)c2ccco2)C(C(=O)NC2CCCCC2)c2ccco2)cc1` (stereo not given), the cytotoxicity is reported as -2.6%.
In the case of `CC(=Nc1ccccc1)Nc1ccccc1`, the cytotoxicity is reported as -13.5%.
For `COc1cc(C2Nc3cccc4cccc(c34)N2)cc(OC)c1O`, the cytotoxicity was 56.8% (active).
With `CCOC(=O)CSC1=C(C#N)C(c2ccccc2OC)CC(=O)N1` (stereo not given) the cytotoxicity was 54.9% (active).
`CCc1nnc(NC(=O)CSc2nccn2-c2cc(C)cc(C)c2)s1` showed a cytotoxicity of 7.6%.
With `CCOC(=O)N1CCN(CC(=O)Nc2cc(OCC)ccc2OCC)CC1` the cytotoxicity was -9.8%.
`CCn1c(=O)c(C(=O)Nn2c(C)nc3ccccc3c2=O)c(O)c2ccccc21` gave a cytotoxicity of 21.7%.
For `Cc1cc(C)c2nc(C(F)(F)F)nc(N3CCN(C(=O)c4ccco4)CC3)c2c1`, the cytotoxicity was 3.3%.
